# Assay results taken from PubChem BioAssay (NCI).
# Where “and” joins values, the source holds several entries; their conditions need not be identical. Identical values can stand only once. The panel holds about 83,000 compounds, 20% with a hit somewhere; the sample as a whole holds those more often.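 Values shown are percent growth following 48 h exposure of cells in 96-well plates to a single concentration of compound; below 10 was considered active.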 Calls of active or inactive are those of the source.
# Tested on: MDA-MB-468 breast
# Assay: NCI-60 one-dose screen, 48 h (100 = growth as untreated, 0 = no growth, -100 = all killed)
# Conditions: 10 µM unless noted
row,SMILES,growth
1,COc1ccc(/C=N/NC(=O)Cn2c(-c3ccc(S(C)(=O)=O)cc3)nc3cc(Cl)ccc32)cc1,-18.5% (active)
2,Cc1ccc2nc(NC(=O)CSC(=S)N3CCN(Cc4ccccc4)CC3)sc2c1,-76.4% (active)
3,Cc1ccc(-c2nc(-c3cn(C)c4ncccc34)cs2)cc1,-50.2% [100 µM] (active)
4,CCCC(=O)NC(c1cccnc1)c1cc(Cl)c2cccnc2c1O (stereo not given),30.2% (inactive)
5,COC(=O)[C@@H](NC(=O)[C@@H](OC)[C@@H]1Cc2cc3cc(OC4CC(OC5CC(O)C(O)C(C)O5)C(O)C(C)O4)c(C)c(O)c3c(O)c2C(=O)[C@H]1OC1CC(OC2CC(OC3CC(C)(O)C(O)C(C)O3)C(O)C(C)O2)C(O)C(C)O1)C(C)C (stereo not given in full),-3.89% (active)
6,C=C1CC2(OC1=O)C(=O)N(CCCCCCCN1C(=O)C3(CC(=C)C(=O)O3)c3ccccc31)c1ccccc12 (stereo not given),-17% (active)
7,Cc1nn(-c2ccc(-c3ccc(OC(F)(F)F)cc3)cc2)c2nc(-c3ccccc3)nc(N)c12,82.6% (inactive)
8,CCOC(=O)c1nn(C2CCCCO2)c2ccc(NC(=O)CSc3nc4ccccc4c(=O)[nH]3)cc12 (stereo not given),95.7% (inactive)
9,O=C(COc1ccc(/C=C2\Cc3ccc(Cl)cc3C2=O)cc1)Nc1nccs1,98.8% (inactive)
10,CN1C(=O)/C(=C/c2ccc(C(=O)Nc3ncc(Cc4cc(Cl)ccc4Cl)s3)cc2)SC1=S,44.2% (inactive)
11,Cc1cccc2c(=O)c3c(sc12)c(NCCCNCCO)nc1ccccc13,16.3% (inactive)
12,CC(C)CCN(CCCNc1c2c(nc3ccccc13)CCCC2)CCC(C)C,57.2% (inactive)
13,Oc1c(Cl)cc(Cl)c2cccnc12,61% (inactive) and 42.6% (inactive)
14,Cc1ccc(Nc2ccc(Nc3ccc(C)cc3S(=O)(=O)O)c3c2C(=O)c2ccccc2C3=O)c(S(=O)(=O)O)c1,104% (inactive)
15,Nc1nc(-c2cccc([N+](=O)[O-])c2)c(N=Nc2cccc(Cl)c2)s1,11.5% (inactive)
16,O=C(O)c1ccccc1C(=O)Nc1ccc(Cl)cc1,120% (inactive)
17,O=C(N=Nc1c(O)[nH]c2ccc(F)cc12)c1cc2ccccc2[nH]1,124% (inactive)
18,O=C(Oc1cccc(OC(=O)c2ccccc2)c1)c1ccccc1,110% (inactive) and 101% (inactive)
19,C#CCNC(=O)[C@H](CC)[C@H]1CC[C@H](C)[C@H]([C@@H](C)[C@H](O)[C@H](C)C(=O)[C@H](CC)C2O[C@]3(C=CC(=O)[C@]4(CC[C@@](C)([C@H]5CC[C@](O)(CC)[C@H](C)O5)O4)O3)[C@H](C)C[C@@H]2C)O1 (stereo not given in full),9.34% (active)
20,CN(C)Cc1ccc(C(=O)Nc2ccc3ncnc(Nc4ccc(Oc5cccc(F)c5)c(Cl)c4)c3c2)cc1,-63% (active)

row,SMILES,growth
1,O=C(c1ccc(Cl)cc1)N1CCN(c2ccnc3cc(Cl)ccc23)CC1,72.7% (inactive)
2,COc1cccc(-c2nn(-c3ccccc3)cc2-c2ccnc(NCCNC(=O)Nc3ccc(Cl)c(Cl)c3)c2)c1,-17.4% (active)
3,COc1ccc(-c2nc3cccc(O)c3c(=O)n2Cc2ccccc2)cc1COc1ccc(NC(C)=O)cc1,71.9% [3 µM] (inactive)
4,O=C(NNc1nc2cc(F)cc(F)c2n2cccc12)c1cccnn1,-21% (active)
5,Fc1ccc(/C=C/c2cc(/C=C/c3ccc(F)cc3)n(-c3cc(F)cc(F)c3)n2)cc1,108% (inactive)
6,COc1cc(/C=C2\C(=O)Nc3ccccc32)ccc1OCc1ccc(Cl)cc1,102% (inactive)
7,Nc1nc2ccccc2c2c1S(=O)(=O)c1ccc(Cl)cc1C2=O,10.8% (inactive)
8,CCOC(=O)c1cn2ncnc(Oc3ccc(NC(=O)NCCN4CCOCC4)c(Cl)c3)c2c1C,85.1% (inactive)
9,COc1ccc(NC(=O)CSc2nc(-c3ccc(OC)c(OC)c3)cc(-c3cc(OC)c(OC)c(OC)c3)n2)cc1,110% (inactive)
10,Cc1cc(=O)[nH]c(N/N=C/c2ccccc2O)n1,58.1% (inactive)
11,COc1cc(Cc2cc(-c3ccccc3)n[nH]c2=O)cc(OC)c1OC,29% (inactive)
12,NC(=O)c1c(NC(=O)COC(=O)Cc2ccccc2F)sc2c1CCC2,112% (inactive)
13,O=C1Nc2ccc(Cl)cc2/C1=C/c1cccs1,-4.25% (active)
14,CC(C)(C)c1cc(NC(=O)Nc2ccc(-c3cn4c5c(sc4n3)CCc3c[nH]cc3-5)cc2)no1,22.6% (inactive)
15,NC(=S)Nc1ccc2c(c1)Cc1ccccc1-2,69.4% (inactive)
16,CC[C@]1(O)CC2CN(CCc3c([nH]c4ccccc34)[C@@](C(=O)OC)(c3cc4c(cc3OC)N(C=O)[C@H]3[C@@](O)(C(=O)OC)[C@H](OC(C)=O)[C@]5(CC)C=CCN6CC[C@]43[C@@H]65)C2)C1 (stereo not given in full),10.4% (inactive)
17,O=C1C=C(Nc2ccccc2)c2ncccc2C1=O,-61.3% (active)
18,Cc1cc2cn3c4ccc(O)cc4nc(N)c3c2cc1C,-9.7% (active)
19,O=S(=O)(NCCCNc1nccc(-c2[nH]c(-c3ccccc3)nc2-c2ccc(F)c(O)c2)n1)c1cccc(F)c1,66.5% (inactive)
20,CCCCCCc1cc2cc(-c3csc(/C=C/c4ccccc4)n3)c(=O)oc2cc1O,-21.1% (active)
